# ChEMBL document CHEMBL1961873, “Compounds: GSK PKIS; Assays: Nanosyn kinase panel” (2012)
# How the values were obtained:
# [1] = target: Serine/threonine-protein kinase pim-2 (Homo sapiens) (UniProt Q9P1W9); conditions: at 1 µM;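 note: each value is a mean of the inhibition measurements against the kinase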
# [2] = target: Serine/threonine-protein kinase pim-3 (Homo sapiens) (UniProt Q86V86); conditions: at 0.1 µM
# [3] = target: Serine/threonine-protein kinase pim-3 (Homo sapiens) (UniProt Q86V86); conditions: at 1 µM
# [4] = target: T1, MAP kinase-activated protein kinase 5 (Homo sapiens) (UniProt Q8IW41); conditions: at 0.1 µM
# T1 sequence (whole entry): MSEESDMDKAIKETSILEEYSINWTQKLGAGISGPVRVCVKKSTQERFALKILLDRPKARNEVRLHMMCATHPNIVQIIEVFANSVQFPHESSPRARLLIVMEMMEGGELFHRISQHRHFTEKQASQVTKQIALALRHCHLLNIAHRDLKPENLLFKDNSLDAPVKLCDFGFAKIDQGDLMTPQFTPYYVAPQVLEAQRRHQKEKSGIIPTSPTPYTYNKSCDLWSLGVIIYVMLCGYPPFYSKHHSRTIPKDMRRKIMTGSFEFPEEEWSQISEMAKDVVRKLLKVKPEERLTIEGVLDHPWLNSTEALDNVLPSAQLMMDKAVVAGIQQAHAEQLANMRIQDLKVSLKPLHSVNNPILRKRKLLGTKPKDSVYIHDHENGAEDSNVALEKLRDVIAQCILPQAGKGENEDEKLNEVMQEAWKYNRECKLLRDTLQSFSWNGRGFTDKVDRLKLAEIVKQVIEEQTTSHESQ
# [5] = target: T1, MAP kinase-activated protein kinase 5 (Homo sapiens); conditions: at 1 µM
# [6] = target: Serine/threonine-protein kinase SIK1 (Homo sapiens) (UniProt P57059); conditions: at 0.1 µM
# Serine/threonine-protein kinase SIK1 (Homo sapiens), sequence (P57059 whole entry): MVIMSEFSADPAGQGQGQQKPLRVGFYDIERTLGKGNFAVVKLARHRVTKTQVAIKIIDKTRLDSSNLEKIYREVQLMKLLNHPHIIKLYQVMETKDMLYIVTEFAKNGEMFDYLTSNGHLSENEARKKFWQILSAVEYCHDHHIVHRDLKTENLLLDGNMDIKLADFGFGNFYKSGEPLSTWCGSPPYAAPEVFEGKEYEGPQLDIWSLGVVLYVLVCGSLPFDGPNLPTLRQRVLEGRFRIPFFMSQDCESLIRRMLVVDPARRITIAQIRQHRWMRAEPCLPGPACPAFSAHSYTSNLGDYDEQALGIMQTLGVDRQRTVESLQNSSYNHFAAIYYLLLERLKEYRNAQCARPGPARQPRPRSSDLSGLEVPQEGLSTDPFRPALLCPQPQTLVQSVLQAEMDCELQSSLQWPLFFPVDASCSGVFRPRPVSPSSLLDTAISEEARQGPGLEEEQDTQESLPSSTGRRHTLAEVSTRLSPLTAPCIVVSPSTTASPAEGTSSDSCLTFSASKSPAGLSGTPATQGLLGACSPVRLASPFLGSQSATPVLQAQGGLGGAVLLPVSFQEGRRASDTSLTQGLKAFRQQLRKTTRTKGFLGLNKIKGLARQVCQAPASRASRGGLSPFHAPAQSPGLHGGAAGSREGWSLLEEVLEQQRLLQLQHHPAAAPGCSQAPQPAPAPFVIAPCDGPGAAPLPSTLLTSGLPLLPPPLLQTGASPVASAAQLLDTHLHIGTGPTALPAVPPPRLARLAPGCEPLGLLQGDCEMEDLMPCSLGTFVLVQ
# [7] = target: Serine/threonine-protein kinase SIK1 (Homo sapiens) (UniProt P57059); conditions: at 1 µM
# [8] = target: Serine/threonine-protein kinase SIK2 (Homo sapiens) (UniProt Q9H0K1); conditions: at 0.1 µM
# Serine/threonine-protein kinase SIK2 (Homo sapiens), sequence (Q9H0K1 whole entry, looked up): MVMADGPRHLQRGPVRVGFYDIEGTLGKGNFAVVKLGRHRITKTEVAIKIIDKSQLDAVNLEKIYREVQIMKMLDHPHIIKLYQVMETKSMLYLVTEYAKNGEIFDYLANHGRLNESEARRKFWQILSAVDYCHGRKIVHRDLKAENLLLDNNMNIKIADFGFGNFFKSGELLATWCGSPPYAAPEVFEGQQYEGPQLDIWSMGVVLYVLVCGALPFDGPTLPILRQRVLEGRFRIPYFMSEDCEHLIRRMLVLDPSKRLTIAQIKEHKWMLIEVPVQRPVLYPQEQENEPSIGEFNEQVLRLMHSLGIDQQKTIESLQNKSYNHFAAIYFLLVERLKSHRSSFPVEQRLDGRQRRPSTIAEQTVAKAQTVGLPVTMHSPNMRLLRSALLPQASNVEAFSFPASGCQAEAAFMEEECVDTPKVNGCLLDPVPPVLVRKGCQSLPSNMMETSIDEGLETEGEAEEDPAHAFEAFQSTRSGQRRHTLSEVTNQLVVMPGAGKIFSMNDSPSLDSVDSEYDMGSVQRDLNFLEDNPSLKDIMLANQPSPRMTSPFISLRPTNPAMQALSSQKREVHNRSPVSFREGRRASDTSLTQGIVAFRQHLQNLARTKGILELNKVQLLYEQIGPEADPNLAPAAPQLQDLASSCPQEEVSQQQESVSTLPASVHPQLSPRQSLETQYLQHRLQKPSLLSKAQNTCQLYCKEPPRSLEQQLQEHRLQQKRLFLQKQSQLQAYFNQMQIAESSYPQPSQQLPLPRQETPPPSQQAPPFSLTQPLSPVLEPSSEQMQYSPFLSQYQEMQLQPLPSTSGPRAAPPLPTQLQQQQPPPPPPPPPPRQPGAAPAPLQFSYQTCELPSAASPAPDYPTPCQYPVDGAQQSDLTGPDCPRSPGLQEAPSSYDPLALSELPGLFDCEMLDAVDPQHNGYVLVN
# [9] = target: Serine/threonine-protein kinase SIK2 (Homo sapiens) (UniProt Q9H0K1); conditions: at 1 µM
# [10] = target: T2, Serine/threonine-protein kinase TBK1 (Homo sapiens) (UniProt Q9UHD2); conditions: at 0.1 µM
# T2 sequence (whole entry): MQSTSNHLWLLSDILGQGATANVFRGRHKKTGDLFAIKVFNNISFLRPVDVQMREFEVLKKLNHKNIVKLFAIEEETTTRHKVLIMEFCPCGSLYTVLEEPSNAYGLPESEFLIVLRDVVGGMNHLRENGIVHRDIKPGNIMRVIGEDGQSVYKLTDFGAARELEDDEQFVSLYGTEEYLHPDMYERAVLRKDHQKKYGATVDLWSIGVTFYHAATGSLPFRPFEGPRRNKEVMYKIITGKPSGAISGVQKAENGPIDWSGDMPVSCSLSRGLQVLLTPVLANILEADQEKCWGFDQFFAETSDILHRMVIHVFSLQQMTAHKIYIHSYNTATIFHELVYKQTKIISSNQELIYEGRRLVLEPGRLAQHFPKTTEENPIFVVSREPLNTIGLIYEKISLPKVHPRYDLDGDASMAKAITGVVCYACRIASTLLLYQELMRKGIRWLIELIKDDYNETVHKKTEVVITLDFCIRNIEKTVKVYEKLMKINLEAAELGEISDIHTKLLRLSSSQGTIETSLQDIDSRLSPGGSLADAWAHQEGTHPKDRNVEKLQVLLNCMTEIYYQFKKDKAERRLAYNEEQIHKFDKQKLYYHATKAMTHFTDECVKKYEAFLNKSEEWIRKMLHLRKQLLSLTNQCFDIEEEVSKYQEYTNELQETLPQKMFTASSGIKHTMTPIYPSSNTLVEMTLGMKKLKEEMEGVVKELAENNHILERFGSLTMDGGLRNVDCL
# [11] = target: T2, Serine/threonine-protein kinase TBK1 (Homo sapiens); conditions: at 1 µM
# [12] = target: T3, Testis-specific serine/threonine-protein kinase 1 (Homo sapiens) (UniProt Q9BXA7); conditions: at 0.1 µM
# T3 sequence (whole entry): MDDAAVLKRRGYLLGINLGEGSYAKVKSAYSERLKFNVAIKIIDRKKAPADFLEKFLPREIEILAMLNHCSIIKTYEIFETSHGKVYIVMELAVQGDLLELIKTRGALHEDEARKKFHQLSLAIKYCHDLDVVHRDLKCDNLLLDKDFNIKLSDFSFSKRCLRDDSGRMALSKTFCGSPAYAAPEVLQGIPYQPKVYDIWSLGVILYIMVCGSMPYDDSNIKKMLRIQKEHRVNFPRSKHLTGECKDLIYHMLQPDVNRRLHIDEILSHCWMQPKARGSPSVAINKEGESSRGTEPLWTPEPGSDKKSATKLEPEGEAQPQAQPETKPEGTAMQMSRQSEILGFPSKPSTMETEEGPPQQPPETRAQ
# [13] = target: T3, Testis-specific serine/threonine-protein kinase 1 (Homo sapiens); conditions: at 1 µM
# [14] = target: T4, Testis-specific serine/threonine-protein kinase 2 (Homo sapiens) (UniProt Q96PF2); conditions: at 0.1 µM
# T4 sequence (whole entry): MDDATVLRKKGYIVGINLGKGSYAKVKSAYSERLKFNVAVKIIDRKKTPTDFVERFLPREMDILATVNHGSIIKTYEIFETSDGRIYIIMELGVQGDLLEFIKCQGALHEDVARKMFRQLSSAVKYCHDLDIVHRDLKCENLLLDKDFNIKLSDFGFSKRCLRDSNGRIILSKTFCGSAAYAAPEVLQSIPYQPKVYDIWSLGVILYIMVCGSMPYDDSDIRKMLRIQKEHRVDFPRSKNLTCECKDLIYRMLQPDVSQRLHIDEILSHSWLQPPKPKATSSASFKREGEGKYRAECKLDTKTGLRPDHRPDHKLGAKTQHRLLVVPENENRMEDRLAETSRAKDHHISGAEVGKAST
# [15] = target: T4, Testis-specific serine/threonine-protein kinase 2 (Homo sapiens); conditions: at 1 µM
# [16] = target: Casein kinase I isoform alpha (Homo sapiens) (UniProt P48729); conditions: at 0.1 µM
# Casein kinase I isoform alpha (Homo sapiens), sequence (P48729 2-337 limits assumed): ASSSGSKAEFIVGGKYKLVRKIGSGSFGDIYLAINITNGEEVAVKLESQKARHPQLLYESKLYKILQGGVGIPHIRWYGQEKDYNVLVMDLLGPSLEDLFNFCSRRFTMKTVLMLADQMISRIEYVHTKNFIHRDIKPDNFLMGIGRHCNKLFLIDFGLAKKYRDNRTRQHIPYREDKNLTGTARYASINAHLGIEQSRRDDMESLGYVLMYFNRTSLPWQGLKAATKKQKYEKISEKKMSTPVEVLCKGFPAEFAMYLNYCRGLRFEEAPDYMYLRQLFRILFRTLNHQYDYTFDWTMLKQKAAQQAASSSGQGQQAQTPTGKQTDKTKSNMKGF
# [17] = target: Casein kinase I isoform alpha (Homo sapiens) (UniProt P48729); conditions: at 1 µM
# [18] = target: Casein kinase I isoform gamma-1 (Homo sapiens) (UniProt Q9HCP0); conditions: at 0.1 µM
# Casein kinase I isoform gamma-1 (Homo sapiens), sequence (Q9HCP0 whole entry, looked up, canonical isoform): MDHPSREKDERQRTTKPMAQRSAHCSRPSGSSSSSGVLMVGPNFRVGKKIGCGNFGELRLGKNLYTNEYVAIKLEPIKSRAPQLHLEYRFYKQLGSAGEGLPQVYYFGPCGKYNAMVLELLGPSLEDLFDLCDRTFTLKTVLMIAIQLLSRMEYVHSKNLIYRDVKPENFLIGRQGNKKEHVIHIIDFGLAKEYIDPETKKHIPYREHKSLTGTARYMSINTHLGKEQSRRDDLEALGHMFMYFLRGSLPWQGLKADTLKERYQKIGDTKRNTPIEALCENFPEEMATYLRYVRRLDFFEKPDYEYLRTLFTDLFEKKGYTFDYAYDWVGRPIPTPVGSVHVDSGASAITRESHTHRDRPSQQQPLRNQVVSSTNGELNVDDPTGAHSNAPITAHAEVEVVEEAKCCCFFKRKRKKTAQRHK
# [19] = target: Casein kinase I isoform gamma-1 (Homo sapiens) (UniProt Q9HCP0); conditions: at 1 µM
# [20] = target: Casein kinase I isoform gamma-2 (Homo sapiens) (UniProt P78368); conditions: at 0.1 µM;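 note: values are mean inhibition figures reported as part of the GSK PKIS dataset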
# Casein kinase I isoform gamma-2 (Homo sapiens), sequence (P78368 whole entry, looked up, canonical isoform): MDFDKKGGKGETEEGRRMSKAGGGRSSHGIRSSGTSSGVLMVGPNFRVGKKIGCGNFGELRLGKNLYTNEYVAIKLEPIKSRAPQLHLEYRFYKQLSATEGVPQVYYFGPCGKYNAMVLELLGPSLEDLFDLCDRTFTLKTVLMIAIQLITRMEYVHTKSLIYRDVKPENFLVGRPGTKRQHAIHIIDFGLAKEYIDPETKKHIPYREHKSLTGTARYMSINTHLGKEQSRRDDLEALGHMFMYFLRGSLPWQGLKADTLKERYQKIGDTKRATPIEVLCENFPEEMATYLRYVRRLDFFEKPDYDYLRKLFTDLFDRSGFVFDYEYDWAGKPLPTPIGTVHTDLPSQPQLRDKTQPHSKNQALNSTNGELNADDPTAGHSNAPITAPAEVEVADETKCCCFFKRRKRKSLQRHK
# Serine/threonine-protein kinase pim-2 (Homo sapiens), sequence (Q9P1W9 whole entry, looked up): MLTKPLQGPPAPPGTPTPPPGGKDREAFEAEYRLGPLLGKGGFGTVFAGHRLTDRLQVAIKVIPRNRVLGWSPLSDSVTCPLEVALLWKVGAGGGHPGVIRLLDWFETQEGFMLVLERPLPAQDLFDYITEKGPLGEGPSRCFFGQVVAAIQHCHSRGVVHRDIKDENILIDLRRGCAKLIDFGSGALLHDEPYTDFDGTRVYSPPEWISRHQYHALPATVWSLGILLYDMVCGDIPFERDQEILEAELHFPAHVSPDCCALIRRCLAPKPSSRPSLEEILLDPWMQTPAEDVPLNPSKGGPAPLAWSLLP
Compound,inhibition [1] [%],inhibition [2] [%],inhibition [3] [%],inhibition [4] [%],inhibition [5] [%],inhibition [6] [%],inhibition [7] [%],inhibition [8] [%],inhibition [9] [%],inhibition [10] [%],inhibition [11] [%],inhibition [12] [%],inhibition [13] [%],inhibition [14] [%],inhibition [15] [%],inhibition [16] [%],inhibition [17] [%],inhibition [18] [%],inhibition [19] [%],inhibition [20] [%]
CC(C)c1ccc(Nc2nccc(-c3cnn4ncccc34)n2)cc1,1.73,0.51,6.16,0.53,1.09,4.79,8.55,2.73,11.3,1.14,13.9,3.15,5.95,2.67,0.57,-5.73,12.9,2.02,8.9,3.16
C[C@@H](Oc1cc(-n2cnc3ccc(OC[C@@H](O)CO)cc32)sc1C(N)=O)c1ccccc1Cl,1.97,2.99,22.2,-0.57,-0.59,-2.64,6.54,4.2,10.6,0.21,-0.29,0.57,1.14,-0.99,0.82,2.6,3.43,-1.5,2.39,-1.3
C[C@@H](Oc1cc(-n2cnc3ccc(OCC4CCN(C)CC4)cc32)sc1C(N)=O)c1ccccc1C(F)(F)F,1.56,8.51,47.6,-0.8,-1.08,13.5,65.6,6.88,30.3,-2.73,-1.33,1.47,22.4,-1.17,-0.35,-4.16,-1.43,-1.72,-1.25,-1.74
CN(C)C(=O)O[C@H]1CN[C@H](C#Cc2cc3ncnc(Nc4ccc(OCc5cccc(F)c5)c(Cl)c4)c3s2)C1,0.45,-0.1,-1.11,0.7,-0.94,4.32,5.89,11.5,12.2,-0.37,4.42,1.61,0.19,0.42,-1.25,-3.89,2.94,1.92,2.06,2.17
CN1CCN(C(=O)c2ccc(NC(=O)Nc3ccc(N(C)c4ccnc(Nc5ccc(CS(C)(=O)=O)cc5)n4)cc3)cc2)CC1,-0.35,0.13,2.14,1.17,1.29,3.16,17.6,-0.55,17.4,2.62,12.6,0.02,1.8,0.71,0.35,0.51,2.95,1.88,2.79,1.94
CCCN1CCCC(c2ccc(Nc3nc(Nc4cc(F)ccc4C(N)=O)c4cc[nH]c4n3)c(OC)c2)C1 (stereo not given),7.35,4.99,40.8,5.81,33.2,6.07,10.2,2.41,11,4.22,11.5,81,92.6,62.5,86,44.3,78.5,36.1,78,29.6
COc1cc(/C=N/Nc2ncnc3c2cnn3C(C)C)ccc1O,4.35,1.2,7.74,0.1,0.02,2.84,14.5,2.78,23.1,2.37,6.12,1.68,1.76,0.77,1.4,-0.04,0.99,1.74,3.2,1.49
O=C1Nc2ccc(-c3cccnc3)cc2C1=Cc1cc(Br)c(O)c(Br)c1,46.5,8.54,49,0.52,0.45,6.08,4.86,-1.13,-0.16,3.66,7.51,2.68,1.29,0.55,-0.14,6.06,3.87,4.05,4.74,2.62
Cc1cc(O)cc(C)c1/C=C/c1cncc(C(=O)N(C)C)c1,0.34,-1.55,-0.09,0.59,-0.52,9.45,29.4,4.34,4.27,1.36,4.11,4.05,0.84,2.08,0.19,1.94,3.01,1.26,1.95,1.03
CCn1c(-c2nonc2N)nc2c(C#CC(C)(C)O)nc(OCCNC)cc21,1.04,0.16,3.51,1.21,1.03,6.97,10.6,3.14,9.54,3.53,8.57,5.86,18,1.75,2.65,3.87,8.13,3.33,4.48,3.26
N#Cc1cccc(Nc2nccc(-c3cnn4ncccc34)n2)c1,7.85,4.41,34,1.48,4.15,8.01,15.1,4.44,11.9,1.58,22.1,6.69,10.6,2.43,2.95,28.9,69.8,5.75,28.2,6.38
COc1cc2ncnc(Nc3ccc(C)c(O)c3)c2cc1OC,2.78,2.48,4.22,3.96,2.36,5.14,33.2,7.06,18.9,1.88,5.95,3.91,3.21,1.77,2.03,4.56,5.91,4.01,4.87,4.2
Nc1ccc(C#Cc2cncnc2Nc2ccc(OCc3cccc(F)c3)c(Cl)c2)cc1,0.51,-0.08,1.14,1.7,0.75,5.15,2.18,-0.99,5.08,2.5,3.55,2.73,2.62,1.11,0.95,3.47,2.49,2.52,2.66,1.58
